# According to PubChem BioAssay (NCI):
# Compounds without any hit were thinned out: in the full panel of roughly 79,000, 15% have a hit. Unmarked numbers belong to inactive results. Calls of active or inactive are those of the source. No stated cut-off is given here; in the data, active means growth inhibition above about 70%; inactive means the rest.
# Experiments:
# [1] = NCI Yeast Anticancer Drug Screen. Data for the rad52 strain (AID 147);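 further: 0% = growth of vehicle-treated control cultures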; conditions: S. cerevisiae rad52 mutant growth inhibition, active compounds read high
# Outline: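 Yeast strain carrying a DNA damage repair alteration was exposed to test compounds. Growth inhibition was measured relative to vehicle-treated controls.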
# [2] = NCI Yeast Anticancer Drug Screen. Data for the rad50EPP+ strain (AID 151);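 further: 0% = growth of vehicle-treated control cultures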; conditions: S. cerevisiae rad50 mutant strain, active compounds read high
# Outline: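 Yeast strain carrying rad50 alteration (rad50EPP+) exposed to compounds; growth inhibition measured relative to vehicle-treated controls.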
# [3] = NCI Yeast Anticancer Drug Screen. Data for the mgt1 strain (AID 153); conditions: S. cerevisiae mgt1 mutant growth inhibition, active compounds read high
# Outline: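 Yeast mgt1 strain (DNA repair/cell-cycle alteration panel) exposed to compounds; growth inhibition measured relative to vehicle-treated controls.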
# [4] = NCI Yeast Anticancer Drug Screen. Data for the rad50 strain (AID 155);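 further: 0% = growth of vehicle-only cultures of the same strain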; conditions: S. cerevisiae rad50 strain growth inhibition, active compounds read high
# Outline: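 A DNA repair-deficient yeast mutant serves as the test organism; compound-induced growth inhibition is calculated against vehicle-treated cells.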
# [5] = NCI Yeast Anticancer Drug Screen. Data for the mec2-1 strain (AID 157); conditions: S. cerevisiae mec2-1 strain, active compounds read high
# Outline: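 mec2-1 yeast strain, carrying an alteration in DNA damage repair or cell cycle control, was exposed to compounds; growth inhibition was measured relative to vehicle-treated controls.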
# [6] = NCI Yeast Anticancer Drug Screen. Data for the rad14 strain (AID 159);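 further: 0% = growth of vehicle-treated control cultures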; conditions: S. cerevisiae rad14 strain growth inhibition, active compounds read high
# Outline: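 Vehicle-treated cultures served as the baseline for growth inhibition of a DNA repair-mutant yeast strain exposed to each compound.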
# [7] = NCI Yeast Anticancer Drug Screen. Data for the sgs1 mgt1 strain (AID 161);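 further: 0% = growth of cultures given vehicle only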; conditions: S. cerevisiae sgs1 mgt1 strain, active compounds read high
# Outline: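 Percent growth inhibition was derived by comparing compound-exposed mutant yeast with vehicle-exposed cultures. The strain carries alterations in DNA damage repair.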
# [8] = NCI Yeast Anticancer Drug Screen. Data for the CLN2oe strain (AID 163);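 further: 0% = growth of vehicle-only control cultures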; conditions: S. cerevisiae CLN2oe strain, active compounds read high
# Outline: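 Yeast cells carrying a defined cell-cycle control alteration were exposed to test compounds. Growth inhibition was scored against vehicle-treated control cultures.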
# [9] = NCI Yeast Anticancer Drug Screen. Data for the cln2 rad14 strain (AID 165);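 further: 0% = growth equal to vehicle treated cultures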; conditions: S. cerevisiae cln2 rad14 strain, active compounds read high
# Outline: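 Yeast carrying cln2 and rad14 alterations (cell cycle control and DNA damage repair) were exposed to compounds. Growth inhibition was measured against vehicle-treated controls.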
# [10] = NCI Yeast Anticancer Drug Screen. Data for the bub3 strain (AID 167); conditions: S. cerevisiae bub3 mutant strain, active compounds read high
# Outline: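 Inhibition values come from growth of compound-treated mutant yeast normalised to vehicle-treated controls.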
# [11] = NCI Yeast Anticancer Drug Screen. Data for the wt2 strain (AID 169);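 further: 0% = growth of vehicle-treated yeast cultures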; conditions: S. cerevisiae wt2 strain growth inhibition, active compounds read high
# Outline: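 Yeast cells were exposed to test compounds, and growth inhibition was measured relative to vehicle-treated controls.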
# [12] = NCI Yeast Anticancer Drug Screen. Data for the mlh1 strain (AID 171);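 further: 0% = growth of vehicle-treated control cultures of the same strain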; conditions: S. cerevisiae mlh1 strain growth inhibition, active compounds read high
# Outline: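 Yeast carrying a defined genetic alteration in DNA damage repair or cell cycle control were exposed to test compounds. Growth inhibition was measured relative to vehicle-treated controls.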
# [13] = NCI Yeast Anticancer Drug Screen. Data for the sgs1 strain (AID 173);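 further: 0% = growth of vehicle-only control cultures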; conditions: S. cerevisiae sgs1 mutant, active compounds read high
# Outline: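 Yeast mutant strains carrying defined defects in DNA damage repair or cell cycle control were exposed to test compounds. Growth inhibition was scored against vehicle-treated controls.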
# [14] = NCI Yeast Anticancer Drug Screen. Data for the mlh1 rad18 strain (AID 175); conditions: S. cerevisiae mlh1 rad18 strain growth inhibition, active compounds read high
# Outline: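 Growth inhibition of the yeast strain was measured after compound exposure and expressed relative to vehicle-treated controls. The strain carries defined defects in DNA damage repair.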
# [15] = NCI Yeast Anticancer Drug Screen. Data for the rad18 strain (AID 177); conditions: S. cerevisiae rad18 mutant growth inhibition, active compounds read high
# Outline: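 Yeast carrying a defined DNA damage repair alteration were exposed to compounds. Growth inhibition was expressed relative to vehicle-treated controls.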
# [16] = at 5.0 µM (retest, dose inferred, filed as 0.5)
# [17] = at 50.0 µM (retest, dose inferred, filed as 5.0)
smiles,measurement,setting,value
CO[C@@]12[C@H](COC(N)=O)C3=C(C(=O)C(C)=C(N)C3=O)N1C[C@@H]1N[C@@H]12,growth inhibition,[1]; at 1.2 µM,7%
same,growth inhibition,[1]; at 3.7 µM,19%
same,growth inhibition,[1]; at 11.0 µM,55%
same,growth inhibition,[1]; at 33.0 µM,83% (active)
same,growth inhibition,[1]; at 100.0 µM,92% (active)
same,growth inhibition,[2]; at 1.2 µM,-4%
same,growth inhibition,[2]; at 3.7 µM,5%
same,growth inhibition,[2]; at 11.0 µM,25%
same,growth inhibition,[2]; at 33.0 µM,63%
same,growth inhibition,[2]; at 100.0 µM,83% (active)
same,growth inhibition,[3]; at 1.2 µM,-2%
same,growth inhibition,[3]; at 3.7 µM,2%
same,growth inhibition,[3]; at 11.0 µM,11%
same,growth inhibition,[3]; at 33.0 µM,33%
same,growth inhibition,[3]; at 100.0 µM,79% (active)
same,growth inhibition,[4]; at 1.2 µM,1%
same,growth inhibition,[4]; at 3.7 µM,14%
same,growth inhibition,[4]; [16],23%
same,growth inhibition,[4]; at 11.0 µM,38%
same,growth inhibition,[4]; at 33.0 µM,76% (active)
same,growth inhibition,[4]; [17],72% (active)
same,growth inhibition,[4]; at 50.0 µM,65.3%
same,growth inhibition,[4]; at 100.0 µM,91% (active)
same,growth inhibition,[5]; at 1.2 µM,1%
same,growth inhibition,[5]; at 3.7 µM,13%
same,growth inhibition,[5]; [16],25%
same,growth inhibition,[5]; at 11.0 µM,29%
same,growth inhibition,[5]; at 33.0 µM,74% (active)
same,growth inhibition,[5]; [17],80% (active)
same,growth inhibition,[5]; at 50.0 µM,63.9%
same,growth inhibition,[5]; at 100.0 µM,91% (active)
same,growth inhibition,[6]; at 1.2 µM,6%
same,growth inhibition,[6]; at 3.7 µM,17%
same,growth inhibition,[6]; at 11.0 µM,39%
same,growth inhibition,[6]; at 33.0 µM,76% (active)
same,growth inhibition,[6]; at 100.0 µM,89% (active)
same,growth inhibition,[7]; [16],22%
same,growth inhibition,[7]; [17],68%
same,growth inhibition,[7]; at 50.0 µM,50.8%
same,growth inhibition,[8]; at 1.2 µM,-3%
same,growth inhibition,[8]; at 3.7 µM,0%
same,growth inhibition,[8]; at 11.0 µM,7%
same,growth inhibition,[8]; at 33.0 µM,38%
same,growth inhibition,[8]; at 100.0 µM,85% (active)
same,growth inhibition,[9]; [16],7%
same,growth inhibition,[9]; [17],57%
same,growth inhibition,[9]; at 50.0 µM,48.8%
same,growth inhibition,[10]; at 1.2 µM,1%
same,growth inhibition,[10]; at 3.7 µM,3%
same,growth inhibition,[10]; [16],29%
same,growth inhibition,[10]; at 11.0 µM,7%
same,growth inhibition,[10]; at 33.0 µM,26%
same,growth inhibition,[10]; [17],49%
same,growth inhibition,[10]; at 50.0 µM,25.4%
same,growth inhibition,[10]; at 100.0 µM,67%
same,growth inhibition,[11]; at 1.2 µM,-1%
same,growth inhibition,[11]; at 3.7 µM,4%
same,growth inhibition,[11]; at 11.0 µM,15%
same,growth inhibition,[11]; at 33.0 µM,51%
same,growth inhibition,[11]; at 100.0 µM,86% (active)
same,growth inhibition,[12]; at 1.2 µM,1%
same,growth inhibition,[12]; at 3.7 µM,7%
same,growth inhibition,[12]; at 11.0 µM,21%
same,growth inhibition,[12]; at 33.0 µM,55%
same,growth inhibition,[12]; at 100.0 µM,84% (active)
same,growth inhibition,[13]; at 1.2 µM,3%
same,growth inhibition,[13]; at 3.7 µM,11%
same,growth inhibition,[13]; at 11.0 µM,36%
same,growth inhibition,[13]; at 33.0 µM,71% (active)
same,growth inhibition,[13]; at 100.0 µM,90% (active)
same,growth inhibition,[14]; [16],72% (active)
same,growth inhibition,[14]; [17],92% (active)
same,growth inhibition,[14]; at 50.0 µM,71.7% (active)
same,growth inhibition,[15]; at 1.2 µM,20%
same,growth inhibition,[15]; at 3.7 µM,60%
same,growth inhibition,[15]; at 11.0 µM,84% (active)
same,growth inhibition,[15]; at 33.0 µM,93% (active)
same,growth inhibition,[15]; at 100.0 µM,94% (active)
